Data reported in PubChem BioAssay (EPA / NIEHS).
Records with an inconclusive call do not appear. The source made the active and inactive calls. How the source made its calls, unless noted: active means hit-call score of the fitted dose curve at least 0.9, where 1 is the maximum; inconclusive means response in the unintended direction; inactive means score below 0.9.

Experiments:
[1] = biological target: Glucocorticoid receptor (Homo sapiens) (UniProt P04150); assay: NVS_NR_hGR: NovaScreen (NVS) Nuclear Receptor Binding Assay for human Glucocorticoid Receptor (GR) (AID 2283363);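 on AC50: activity is loss of specific radioligand binding signal relative to DMSO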
How it was run: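 Compounds first tested in duplicate at 25 uM, actives followed up in concentration series. Binding to extracted GR protein measured as competitive radioligand displacement, filter scintillation read 16 h post-dosing, normalised to DMSO.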

[2] = biological target: guinea pig Sigma Receptor, Non-selective Binding, SIGMAR1 (gene 100135589) (UniProt Q60492); assay: NVS_OR_gSIGMA_NonSelective: NovaScreen (NVS) Nuclear Receptor Binding Assay for guinea pig Sigma Receptor, Non-selective Binding (AID 2283367)
How it was run: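 Guinea pig brain membrane sigma sites were labelled with a radioligand, and bound radioactivity was counted after filtration 1 h post-dose. Compounds were screened at 25 uM in duplicate, then retested as concentration series when active.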

[3] = biological target: human Adenosine Transporter (Adot), SLC29A1 (gene 2030) (UniProt Q99808); assay: NVS_TR_hAdoT: NovaScreen (NVS) Transporter Assay for human Adenosine Transporter (Adot) (AID 2283368)
How it was run: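 Binding displacement on U937 extracted protein, read 1 h post-dose by filtration and scintillation counting. Primary duplicate test at 25 uM, then singleton concentration series with 50 uM top; DMSO baseline.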

[4] = biological target: Peroxisome proliferator-activated receptor gamma (Homo sapiens) (UniProt P37231); assay: NVS_NR_hPPARg: NovaScreen (NVS) Nuclear Receptor Binding Assay for human Peroxisome Proliferator-activated Receptor gamma (PPARg) (AID 2283370)
How it was run: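 Extracted receptor protein, cell-free; compound incubated 2 h then fluorescence polarization read. Baseline: DMSO. Actives from 25 uM duplicate screen re-run across concentrations.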

[5] = biological target: human Norepinephrine Transporter (NET), SLC6A2 (gene 6530) (UniProt P23975); assay: NVS_TR_hNET: NovaScreen (NVS) Transporter Assay for human Norepinephrine Transporter (NET) (AID 2283377);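 further: cell-free membrane protein extracted from CHO cells expressing human NET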;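 on AC50: displacement of radioligand from human NET seen as loss of scintillation signal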
How it was run: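 Single-concentration duplicate screen at 25 uM, then concentration-response for actives; displacement of specific radioligand from human NET in CHO membrane extracts, filter-based scintillation detection at 1 h relative to DMSO.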

[6] = biological target: Estrogen receptor beta (Homo sapiens) (UniProt Q92731); assay: OT_ER_ERbERb_1440: Odyssey Thera (OT) 24-hour HEK293T Protein-Complementation Assay for Estrogen Receptor-beta/-beta Homodimer (AID 2283380);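 further: fluorescence gain from ER beta LBD homodimer complementation read by laser scanning cytometry; scored as signal increase over DMSO baseline for both agonists and antagonists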
How it was run: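 Fluorescence increase, nuclear for agonists or whole-cell for antagonists, relative to DMSO vehicle, quantified by laser scanning cytometer after fixation and Draq5 staining. Readout from 24 h treatment of HEK293T cells carrying complementation-paired ER beta LBD (aa 310-547).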

[7] = biological target: Estrogen receptor (Homo sapiens) (UniProt P03372); assay: OT_ERa_GFPERaERE_0480: Odyssey Thera (OT) 8-hour HeLa Transcription Induction Assay for Estrogen Receptor (AID 2283381; active means hit-call score of the fitted dose curve at least 0.9, where 1 is the maximum; inactive means score below 0.9)
How it was run: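 GFP-ERE reporter, HeLa, 8 h exposure. Readout: fluorescence microscopy, high-content image analysis. Fit direction positive vs DMSO negative control.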

[8] = biological target: Estrogen receptor (Homo sapiens) (UniProt P03372); assay: OT_ERa_GFPERaERE_0120: Odyssey Thera (OT) 2-hour HeLa Transcription Induction Assay for Estrogen Receptor (AID 2283382)
How it was run: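 Fluorescence microscopy read-out: inducible fluorescent protein reporter in HeLa cells, imaged 2 h post-dose. Signal increase over DMSO negative control fitted as single primary endpoint via high content image analysis.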

[9] = biological target: Bile acid receptor (Homo sapiens) (UniProt Q96RI1); assay: OT_FXR_FXRSRC1_1440: Odyssey Thera (OT) 24-hour HEK293T Protein-Complementation Assay for Farnesoid X receptor/SRC-1 Co-activator (AID 2283384)
How it was run: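 Fluorescence readout, 24 h post-dose, HEK293T; FXR and SRC-1 fused to complementary reporter fragments, association reconstitutes signal. Positive-direction fit vs DMSO baseline.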

[10] = biological target: Retinoic acid receptor RXR-alpha (Homo sapiens) (UniProt P19793); assay: OT_NURR1_NURR1RXRa_1440: Odyssey Thera (OT) 24-hour HEK293T Protein Complementation Assay for Nurr1/retinoid X receptor (RXR) (AID 2283386)
How it was run: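 Fluorescence PCA read-out; HEK293T; 24 h post-dose; bait/prey fused to reporter fragments; gain-of-signal fit vs DMSO negative control.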

[11] = biological target: Agonist Androgen Response Element (ARE), AR (gene 367) (UniProt P10275); assay: OT_AR_ARELUC_AG_1440: Odyssey Thera (OT) 24-hour CHO-K1 Luciferase Assay for Agonist Androgen Response Element (ARE) (AID 2283379)
How it was run: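 Readout: luciferase bioluminescence from CHO-K1 ARE-luc cells, measured 24 h post-dosing; agonism = increased mean luminescence vs DMSO controls, fitted in positive direction.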

[12] = biological target: rat Androgen Receptor (AR), Ar (gene 24208) (UniProt P15207); assay: NVS_NR_rAR: NovaScreen (NVS) Nuclear Receptor Binding Assay for rat Androgen Receptor (AR) (AID 2283366)
How it was run: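 Actives from a duplicate single-concentration (25 uM) primary run went on to concentration series. Displacement of radioligand was counted by filtration and scintillation, 18 h post-dose, using prostate extracts from testosterone-pretreated rats, with DMSO as baseline.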

[13] = biological target: Retinoic acid receptor RXR-alpha (Homo sapiens) (UniProt P19793); assay: OT_NURR1_NURR1RXRa_0480: Odyssey Thera (OT) 8-hour HEK293T Protein Complementation Assay for Nurr1/retinoid X receptor (RXR) (AID 2283385)
How it was run: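 Read-out: fluorescence from protein-fragment complementation between Nurr1 and RXRα in human HEK293T cells, 8 h after dosing. DMSO served as negative control; increased signal counted as activity.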

[14] = biological target: rat Serotonin Transporter (SERT), Slc6a4 (gene 25553) (UniProt P31652); assay: NVS_TR_rSERT: NovaScreen (NVS) Transporter Assay for rat Serotonin Transporter (SERT) (AID 2283375)
How it was run: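 Using rat forebrain membrane SERT, test chemicals compete with a radioligand for 1 hour, and bound counts are taken by filter-based scintillation. Screening starts at 25 uM in duplicate, followed by concentration series for actives.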

[15] = system: guinea pig Dopamine Transporter (DAT), gene 100714898; assay: NVS_TR_gDAT: NovaScreen (NVS) Transporter Assay for guinea pig Dopamine Transporter (DAT) (AID 2283369);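 further: active compounds lower bound radioligand signal relative to DMSO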
How it was run: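 Primary pass: duplicate wells at 25 uM, threshold e.g. 30% inhibition. Follow-up: singleton concentration-response, highest 50 uM. Radioligand binding on guinea pig striatal membranes, 2 h, filtration scintillation detection.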

[16] = biological target: Nuclear receptor subfamily 1 group I member 2 (Homo sapiens) (UniProt O75469); assay: NVS_NR_hPXR: NovaScreen (NVS) Nuclear Receptor Binding Assay for human Pregnane X Receptor (PXR) (AID 2283365);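 further: a drop in FRET signal versus DMSO baseline means the compound binds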
How it was run: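 Read-out: TR-FRET, human PXR, 2 h post-dosing, cell-free. Loss of signal vs DMSO taken as binding activity; 25 uM primary, concentration series secondary.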

[17] = biological target: human Thyroid Receptor Alpha (TRa), THRA (gene 7067) (UniProt P10827); assay: NVS_NR_hTRa_Antagonist: NovaScreen (NVS) Nuclear Receptor Binding Assay for human Thyroid Receptor Alpha Antagonism (TRa) (AID 2283362);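 further: activity is loss of signal relative to DMSO baseline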
How it was run: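 In this biochemical format, receptor protein is dosed with chemical and read after 1 hour via AlphaLISA. Decreases from the DMSO baseline indicate antagonist activity; screening used 25 uM in duplicate before concentration-response confirmation.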

[18] = biological target: human Serotonin Transporter (SERT), SLC6A4 (gene 6532) (UniProt P31645); assay: NVS_TR_hSERT: NovaScreen (NVS) Transporter Assay for human Serotonin Transporter (SERT) (AID 2283372)
How it was run: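 Human platelet membrane preparation; displacement of radioligand from serotonin transporter measured after 1 h by filtration and scintillation counting. Single 25 uM duplicate screen, then concentration series for actives, with DMSO as negative baseline.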

[19] = system: rat Norepinephrine Transporter (NET), gene 83511; assay: NVS_TR_rNET: NovaScreen (NVS) Transporter Assay for rat Norepinephrine Transporter (NET) (AID 2283373)
How it was run: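 Competitive radioligand displacement at the rat NET using forebrain membrane preparations, 1 h incubation, filter-based scintillation readout. Primary testing in duplicate at a single 25 uM concentration; confirmed actives retested across concentrations.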

Measured: AC50

Estrogen receptor (Homo sapiens), sequence (P03372 whole entry, looked up): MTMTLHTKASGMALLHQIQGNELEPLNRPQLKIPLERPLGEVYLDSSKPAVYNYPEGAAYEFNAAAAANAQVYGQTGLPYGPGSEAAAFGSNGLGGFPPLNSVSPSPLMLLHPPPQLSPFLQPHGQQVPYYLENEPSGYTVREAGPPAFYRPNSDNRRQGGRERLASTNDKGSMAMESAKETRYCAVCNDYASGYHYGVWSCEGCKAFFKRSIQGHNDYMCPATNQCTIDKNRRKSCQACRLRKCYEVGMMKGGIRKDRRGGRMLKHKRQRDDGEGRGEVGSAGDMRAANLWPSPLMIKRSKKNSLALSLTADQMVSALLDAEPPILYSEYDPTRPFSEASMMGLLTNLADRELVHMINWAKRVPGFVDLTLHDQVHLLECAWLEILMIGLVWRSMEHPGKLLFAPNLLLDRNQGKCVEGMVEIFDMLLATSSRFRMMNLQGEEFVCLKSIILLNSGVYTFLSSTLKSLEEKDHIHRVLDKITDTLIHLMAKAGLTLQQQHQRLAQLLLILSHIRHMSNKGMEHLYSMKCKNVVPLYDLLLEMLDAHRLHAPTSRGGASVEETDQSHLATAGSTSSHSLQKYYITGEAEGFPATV
human Adenosine Transporter (Adot), SLC29A1 (gene 2030), sequence (Q99808 whole entry, looked up): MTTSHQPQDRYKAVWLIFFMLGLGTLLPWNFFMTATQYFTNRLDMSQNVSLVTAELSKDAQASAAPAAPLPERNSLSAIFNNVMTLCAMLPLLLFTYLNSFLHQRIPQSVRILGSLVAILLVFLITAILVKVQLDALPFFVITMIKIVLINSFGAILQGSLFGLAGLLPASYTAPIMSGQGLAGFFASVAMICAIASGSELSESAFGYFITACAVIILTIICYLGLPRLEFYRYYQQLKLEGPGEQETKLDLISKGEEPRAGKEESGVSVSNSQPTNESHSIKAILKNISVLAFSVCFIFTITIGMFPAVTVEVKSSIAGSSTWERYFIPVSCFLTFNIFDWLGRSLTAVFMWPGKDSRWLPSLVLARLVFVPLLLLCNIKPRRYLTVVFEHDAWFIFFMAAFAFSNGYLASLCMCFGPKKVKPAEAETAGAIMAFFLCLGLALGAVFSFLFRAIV
human Norepinephrine Transporter (NET), SLC6A2 (gene 6530), sequence (P23975 whole entry, looked up): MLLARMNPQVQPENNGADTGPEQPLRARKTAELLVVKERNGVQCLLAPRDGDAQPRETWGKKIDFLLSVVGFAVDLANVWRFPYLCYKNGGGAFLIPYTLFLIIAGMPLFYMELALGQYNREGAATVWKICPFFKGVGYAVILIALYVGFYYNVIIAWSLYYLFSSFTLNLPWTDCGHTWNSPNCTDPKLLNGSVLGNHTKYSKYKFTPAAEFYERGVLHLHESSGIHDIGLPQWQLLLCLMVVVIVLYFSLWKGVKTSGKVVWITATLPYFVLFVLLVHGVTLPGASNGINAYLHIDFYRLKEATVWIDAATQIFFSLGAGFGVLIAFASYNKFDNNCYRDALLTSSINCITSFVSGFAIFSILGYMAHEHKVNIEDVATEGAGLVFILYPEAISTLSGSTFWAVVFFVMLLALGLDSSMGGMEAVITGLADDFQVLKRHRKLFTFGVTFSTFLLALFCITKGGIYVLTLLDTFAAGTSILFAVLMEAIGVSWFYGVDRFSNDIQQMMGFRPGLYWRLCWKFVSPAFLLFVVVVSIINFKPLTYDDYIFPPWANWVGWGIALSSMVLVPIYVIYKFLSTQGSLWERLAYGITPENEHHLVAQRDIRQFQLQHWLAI
Peroxisome proliferator-activated receptor gamma (Homo sapiens), sequence (P37231 whole entry, looked up): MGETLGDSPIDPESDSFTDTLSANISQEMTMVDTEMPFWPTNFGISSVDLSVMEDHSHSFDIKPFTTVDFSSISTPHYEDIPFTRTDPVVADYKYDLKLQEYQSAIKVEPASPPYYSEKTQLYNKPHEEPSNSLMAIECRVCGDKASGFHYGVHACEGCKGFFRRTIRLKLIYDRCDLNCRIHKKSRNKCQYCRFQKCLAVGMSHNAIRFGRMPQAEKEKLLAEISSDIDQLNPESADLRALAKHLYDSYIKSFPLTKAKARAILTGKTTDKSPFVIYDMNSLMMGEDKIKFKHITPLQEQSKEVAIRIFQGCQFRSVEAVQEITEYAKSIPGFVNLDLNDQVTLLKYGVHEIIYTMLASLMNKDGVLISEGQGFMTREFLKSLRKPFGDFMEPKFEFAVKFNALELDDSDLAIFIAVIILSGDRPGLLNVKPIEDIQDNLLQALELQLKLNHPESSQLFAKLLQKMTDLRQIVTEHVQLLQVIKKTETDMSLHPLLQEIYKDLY
Glucocorticoid receptor (Homo sapiens), sequence (P04150 whole entry, looked up): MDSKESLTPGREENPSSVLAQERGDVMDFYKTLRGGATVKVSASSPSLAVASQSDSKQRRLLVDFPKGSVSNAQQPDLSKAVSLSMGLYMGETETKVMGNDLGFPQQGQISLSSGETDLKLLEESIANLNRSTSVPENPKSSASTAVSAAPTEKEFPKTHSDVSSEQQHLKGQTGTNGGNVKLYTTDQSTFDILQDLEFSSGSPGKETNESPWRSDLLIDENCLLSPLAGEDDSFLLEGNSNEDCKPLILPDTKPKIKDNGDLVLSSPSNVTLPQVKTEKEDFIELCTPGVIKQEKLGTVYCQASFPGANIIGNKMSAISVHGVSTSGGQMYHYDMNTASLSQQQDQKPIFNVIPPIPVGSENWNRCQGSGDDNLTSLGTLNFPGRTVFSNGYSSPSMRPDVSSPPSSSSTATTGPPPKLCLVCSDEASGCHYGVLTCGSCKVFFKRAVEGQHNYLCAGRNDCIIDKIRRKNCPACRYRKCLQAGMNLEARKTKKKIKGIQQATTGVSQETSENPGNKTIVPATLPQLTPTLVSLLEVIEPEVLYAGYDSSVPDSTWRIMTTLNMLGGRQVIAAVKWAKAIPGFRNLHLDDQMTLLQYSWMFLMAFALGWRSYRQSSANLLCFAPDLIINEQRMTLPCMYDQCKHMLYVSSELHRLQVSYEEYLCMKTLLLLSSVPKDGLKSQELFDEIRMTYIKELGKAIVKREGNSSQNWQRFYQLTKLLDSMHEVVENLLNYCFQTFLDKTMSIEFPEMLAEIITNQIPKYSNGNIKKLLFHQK
Nuclear receptor subfamily 1 group I member 2 (Homo sapiens), sequence (O75469 whole entry, looked up): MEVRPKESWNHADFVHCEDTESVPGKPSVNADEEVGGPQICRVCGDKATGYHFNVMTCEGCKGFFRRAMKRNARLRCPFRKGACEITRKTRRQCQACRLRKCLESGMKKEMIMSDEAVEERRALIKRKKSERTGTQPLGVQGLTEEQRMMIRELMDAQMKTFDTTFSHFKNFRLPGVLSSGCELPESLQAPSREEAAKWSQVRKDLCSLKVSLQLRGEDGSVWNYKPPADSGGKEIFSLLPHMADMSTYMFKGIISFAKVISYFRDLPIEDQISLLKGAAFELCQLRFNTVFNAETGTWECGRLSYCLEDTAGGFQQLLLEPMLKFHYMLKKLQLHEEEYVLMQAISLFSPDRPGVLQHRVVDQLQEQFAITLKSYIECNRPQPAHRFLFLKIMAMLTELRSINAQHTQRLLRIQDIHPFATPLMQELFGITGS
Estrogen receptor beta (Homo sapiens), sequence (Q92731 whole entry, looked up, the tested form may be a part): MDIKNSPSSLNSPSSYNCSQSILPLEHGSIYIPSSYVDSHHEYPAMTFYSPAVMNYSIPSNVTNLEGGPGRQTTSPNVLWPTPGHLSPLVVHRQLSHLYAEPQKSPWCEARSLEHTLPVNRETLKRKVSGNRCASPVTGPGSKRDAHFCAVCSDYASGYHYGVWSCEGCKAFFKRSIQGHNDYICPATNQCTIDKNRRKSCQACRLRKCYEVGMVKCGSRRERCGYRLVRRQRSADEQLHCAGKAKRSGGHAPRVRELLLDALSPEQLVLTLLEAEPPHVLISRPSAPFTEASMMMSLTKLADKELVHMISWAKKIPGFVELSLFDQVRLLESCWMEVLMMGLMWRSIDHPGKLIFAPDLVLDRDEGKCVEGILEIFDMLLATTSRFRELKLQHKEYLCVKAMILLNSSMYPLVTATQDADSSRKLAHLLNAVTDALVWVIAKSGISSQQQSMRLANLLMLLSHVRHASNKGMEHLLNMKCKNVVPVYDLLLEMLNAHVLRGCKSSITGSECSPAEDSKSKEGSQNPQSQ
Retinoic acid receptor RXR-alpha (Homo sapiens), sequence (P19793 whole entry, looked up, the tested form may be a part): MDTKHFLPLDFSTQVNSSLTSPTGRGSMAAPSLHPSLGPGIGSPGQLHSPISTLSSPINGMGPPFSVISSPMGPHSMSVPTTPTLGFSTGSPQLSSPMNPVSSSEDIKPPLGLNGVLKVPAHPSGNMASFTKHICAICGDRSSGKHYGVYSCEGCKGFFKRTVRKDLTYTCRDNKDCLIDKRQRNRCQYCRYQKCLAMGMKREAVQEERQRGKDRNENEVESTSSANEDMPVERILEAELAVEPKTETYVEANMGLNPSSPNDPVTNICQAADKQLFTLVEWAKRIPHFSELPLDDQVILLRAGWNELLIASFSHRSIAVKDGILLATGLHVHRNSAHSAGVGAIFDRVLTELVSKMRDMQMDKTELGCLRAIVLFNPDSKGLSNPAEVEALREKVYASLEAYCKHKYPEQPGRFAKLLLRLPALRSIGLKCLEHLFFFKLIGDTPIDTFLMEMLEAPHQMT
Bile acid receptor (Homo sapiens), sequence (Q96RI1 whole entry, looked up, the tested form may be a part): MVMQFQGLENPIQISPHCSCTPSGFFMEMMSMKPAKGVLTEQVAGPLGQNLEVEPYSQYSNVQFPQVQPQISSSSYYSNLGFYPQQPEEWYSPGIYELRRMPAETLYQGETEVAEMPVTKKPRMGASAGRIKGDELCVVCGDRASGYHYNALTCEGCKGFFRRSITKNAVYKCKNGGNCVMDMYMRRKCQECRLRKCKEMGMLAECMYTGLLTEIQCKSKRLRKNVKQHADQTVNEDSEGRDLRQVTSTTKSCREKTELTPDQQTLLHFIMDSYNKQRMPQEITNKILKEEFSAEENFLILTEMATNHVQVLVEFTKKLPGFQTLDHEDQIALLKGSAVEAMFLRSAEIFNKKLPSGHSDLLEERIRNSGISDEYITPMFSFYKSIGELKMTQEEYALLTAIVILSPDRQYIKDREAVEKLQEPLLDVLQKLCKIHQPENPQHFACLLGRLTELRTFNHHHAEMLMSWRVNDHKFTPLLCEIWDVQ

Cn1c(=O)cc(Oc2ccc(F)cc2F)c2cnc(NCC(C)(C)O)nc21
active: [1] 2.48 µM | [3] 25 µM | [4] 32.4 µM | [5] 4.35 µM
inactive: [2] | [6] | [7] | [8] | [9] | [10]

Oc1ccc2c(c1)-c1ccccc1C2
active: [5] 9.7 µM | [6] 11 µM
inactive: [1] | [4] | [11] | [9] | [10]

O=C(O)c1cccc(N(Cc2cccnc2)c2ccc(OC(F)F)c(OC(F)F)c2)c1
inactive: [12] | [11] | [6]
active: [4] 25 µM | [13] 29.4 µM | [10] 32.4 µM

CCCCCCc1ccc(O)cc1O
inactive: [3] | [14] | [11]
active: [1] 33.7 µM | [4] 25 µM | [5] 12.8 µM

Nc1ccc(Nc2ccccc2)cc1
active: [1] 14.6 µM | [15] 25 µM | [5] 6.87 µM
inactive: [7] | [8] | [10]

Nc1cccc(N)c1
active: [9] 78.8 µM
inactive: [16] | [6] | [13] | [10]

CC1(C)C(=O)N(Br)C(=O)N1Br
inactive: [16] | [4] | [11] | [6] | [9] | [10]

COc1ccc2sc(C(=O)Nc3nnn[nH]3)c(OC(C)C)c2c1
inactive: [1] | [5] | [6] | [7] | [8]
active: [4] 5.14 µM

CCn1nc(Cc2ccccc2)cc1C1CCN(C[C@H]2C[C@H](N(C)[C@@H](C(=O)O)C(C)C)C[C@@H]2c2cccc(F)c2)CC1
active: [15] 13.8 µM | [5] 11 µM
inactive: [1] | [6] | [7] | [8] | [13] | [10]

COc1ccc(-n2nc(C(F)F)cc2-c2ccc(S(C)=O)cc2)cc1 (centres undefined)
active: [1] 16.7 µM | [3] 33.2 µM
inactive: [4] | [7] | [8] | [10]

C=CCCCCCCCCC(=O)O
inactive: [16] | [6] | [7] | [8] | [13] | [10]

On1ccccc1=S
active: [17] 9.11 µM
inactive: [6] | [10]

CC(=O)OCCC(C)C
inactive: [16] | [15] | [5] | [6] | [10]

CCOC(=O)c1ccc(C2CCC(NC[C@H](O)COc3ccc(O)c(NS(C)(=O)=O)c3)CC2)cc1 (some centres undefined)
active: [15] 8.87 µM | [18] 14.9 µM | [19] 7.29 µM | [14] 1.71 µM | [5] 1.01 µM | [9] 28.8 µM | [10] 10.4 µM
inactive: [1] | [4]

Cc1[nH]cnc1C[C@H]1CCc2c(C)c3ccccc3n2C1=O
active: [2] 10 µM | [15] 12.7 µM | [18] 8.03 µM | [19] 8.58 µM | [14] 7.59 µM | [5] 7.21 µM
inactive: [17] | [6] | [13]

NC(=O)NO
inactive: [16] | [6] | [13] | [10]

CCc1cc(SCc2sc(-c3ccc(C(F)(F)F)cc3)nc2CN2CCN(c3ccc(OC)cc3)CC2)ccc1OCC(=O)O
active: [1] 1.57 µM | [3] 10.8 µM | [15] 15.2 µM | [4] 7.42 µM | [5] 4.89 µM | [9] 12 µM
inactive: [6]
